The source of these data is ChEMBL document CHEMBL2218924, “A broad activity screen in support of a chemogenomic map for kinase signalling research and drug discovery” (Biochem J, 2013).

In this experiment the target is Platelet-derived growth factor receptor alpha (Homo sapiens) (UniProt P16234). The settings on record: at 1 µM.
Chain of Platelet-derived growth factor receptor alpha (Homo sapiens) (P16234 whole entry): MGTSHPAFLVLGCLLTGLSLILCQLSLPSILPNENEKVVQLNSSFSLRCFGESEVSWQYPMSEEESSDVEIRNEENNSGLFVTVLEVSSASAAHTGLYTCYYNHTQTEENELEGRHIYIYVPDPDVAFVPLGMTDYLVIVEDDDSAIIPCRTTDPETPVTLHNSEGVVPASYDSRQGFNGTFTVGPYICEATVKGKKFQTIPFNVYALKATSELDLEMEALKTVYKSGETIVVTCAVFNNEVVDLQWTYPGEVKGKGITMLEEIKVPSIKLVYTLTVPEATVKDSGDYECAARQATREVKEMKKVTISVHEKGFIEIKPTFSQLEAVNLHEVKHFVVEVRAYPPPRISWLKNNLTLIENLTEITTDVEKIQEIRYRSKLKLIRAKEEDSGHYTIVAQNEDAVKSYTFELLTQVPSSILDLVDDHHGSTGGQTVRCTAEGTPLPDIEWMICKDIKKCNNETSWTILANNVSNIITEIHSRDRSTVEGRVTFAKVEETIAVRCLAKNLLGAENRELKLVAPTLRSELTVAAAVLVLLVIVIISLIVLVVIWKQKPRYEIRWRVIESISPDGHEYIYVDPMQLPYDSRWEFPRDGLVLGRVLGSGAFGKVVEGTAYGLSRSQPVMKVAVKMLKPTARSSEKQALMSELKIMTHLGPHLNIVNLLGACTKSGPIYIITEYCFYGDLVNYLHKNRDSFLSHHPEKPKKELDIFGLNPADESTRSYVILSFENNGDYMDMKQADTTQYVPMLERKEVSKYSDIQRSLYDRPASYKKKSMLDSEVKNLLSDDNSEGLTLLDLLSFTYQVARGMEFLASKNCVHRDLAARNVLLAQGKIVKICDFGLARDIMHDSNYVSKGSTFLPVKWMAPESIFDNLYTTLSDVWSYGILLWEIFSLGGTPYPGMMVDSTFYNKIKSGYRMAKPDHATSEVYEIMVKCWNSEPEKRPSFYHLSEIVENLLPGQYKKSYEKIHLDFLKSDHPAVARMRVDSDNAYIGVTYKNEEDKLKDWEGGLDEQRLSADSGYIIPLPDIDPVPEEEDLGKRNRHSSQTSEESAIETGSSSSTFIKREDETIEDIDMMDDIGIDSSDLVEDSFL
On to `Oc1cccc(-c2nc(N3CCOCC3)c3oc4ncccc4c3n2)c1`, for which the residual activity (commonly the signal under treatment as a percentage of the control signal) stood at 127%.
For `NC(=O)Nc1sc(-c2ccc(F)cc2)cc1C(N)=O` the value was 41%; for `O=C1Cc2c([nH]c3ccc([N+](=O)[O-])cc23)-c2ccccc2N1`, 109%.
With `Cn1sc(=O)n(Cc2ccccc2)c1=O` the figure was 100%; with `CCOC(=O)c1c(C)[nH]c(/C=C2\C(=O)Nc3ccccc32)c1C`, 43%; with `Nc1ncnc2[nH]nc(Nc3ccc(F)cc3)c12`, 105%.
With `Cn1c2ccccc2c2c3c(c4c5ccccc5n(CCC#N)c4c21)CNC3=O` the figure was 98%; with `N#C/C(=C\c1ccc(O)c(O)c1)C(=O)NCc1ccccc1`, 122%; with `O=C1Nc2ccc(Cl)cc2/C1=C/c1cc(Cl)c(O)c(Cl)c1`, 60%.
In the case of `COc1cc2c(cc1OC)-c1n[nH]c(Nc3cccc(F)c3)c1C2`, the residual activity came out at 2%.
For `O=C(CCCc1ccc(-c2ccccc2F)cc1)Nc1ccc(O)cc1` the value was 103%; for `CCCCc1c(-c2ccc(OC)cc2)[nH]c2nccnc12`, 105%.
`O=C1NC(=O)c2c1c1c3ccccc3[nH]c1n1cncc21`: the residual activity was 96%.
For `CCN(CC)CCNC(=O)c1c(C)[nH]c(/C=C2\C(=O)Nc3ccc(Cl)cc32)c1C` the value was 2%.
Regarding `CC(C)(C)n1nc(Cc2cccc3ccccc23)c2c(N)ncnc21`, the residual activity came to 116%.
For `CCCC(=O)Oc1ccc2[nH]c(C(=O)c3cc4ccccc4[nH]3)cc2c1` the value was 108%.
With `Nc1ncnc2c1c(-c1ccc(Oc3ccccc3)cc1)cn2C1CCCC1` the figure was 17%; with `COc1cc2nccc(Oc3ccc(NC(=S)NC(=O)c4ccccc4C)cc3)c2cc1OC`, 7%; with `NCCNc1ncc(C(N)=O)c(Nc2cccc(C(F)(F)F)c2)n1`, 107%.
